Test systems include SR leukemia; RPMI-8226 leukemia; OVCAR-8 ovarian; OVCAR-5 ovarian; OVCAR-4 ovarian; SK-OV-3 ovarian; OVCAR-3 ovarian; HS 578T breast; NCI/ADR-RES ovarian; IGROV1 ovarian.
Test in all cases: NCI-60 one-dose screen, 48 h (100 = growth as untreated, 0 = no growth, -100 = all killed)
Holding throughout (details): 10 µM unless noted

This passage reports growth results from PubChem BioAssay (NCI).

Compounds without any hit were thinned out: in the full panel of roughly 83,000, 20% have a hit.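 Negative percent growth values reflect cell death: -40 means 40% of the cells present at the start died, and -100 means all died.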 Values without a mark were called inactive. Active and inactive are the calls of the source. How the source made its calls: active means growth percent below 10; inactive means the rest.

For `COc1cnc2c(c1)C(=O)c1c-2n(CCCNC2=NCCS2)c(=O)c2cc(F)ccc12`, the growth in the assay with SR leukemia is -8.78% (active); with RPMI-8226 leukemia it was -14.3% (active); in the assay with OVCAR-8 ovarian, 31.3%; in the assay with OVCAR-5 ovarian it was 53.2%; with OVCAR-4 ovarian, 63.1%; with SK-OV-3 ovarian it was 11.1%. Besides, the growth was 32.6% in the assay with OVCAR-3 ovarian, 65.5% in the assay with HS 578T breast and 34.6% in the assay with NCI/ADR-RES ovarian.

Take `Cc1ccc(-c2csc(N)n2)cc1`: the growth is 86.3% with SR leukemia; 89.2% with RPMI-8226 leukemia; 101% with OVCAR-8 ovarian; 94% in the assay on OVCAR-5 ovarian; 94% in the assay with OVCAR-4 ovarian; 108% with SK-OV-3 ovarian. Further, the growth in the assay on OVCAR-3 ovarian was 114%; with HS 578T breast it was 115%; in the assay on NCI/ADR-RES ovarian, 104%.

With `O=c1[nH]cc(Nc2cc(Cl)c3nonc3c2[N+](=O)[O-])c(=O)[nH]1`, the growth in the assay with SR leukemia is 100%; in the assay on RPMI-8226 leukemia, 96.2%; with OVCAR-8 ovarian it was 98.4%; in the assay with OVCAR-5 ovarian, 98.1%; with OVCAR-4 ovarian, 121%; in the assay on SK-OV-3 ovarian, 104%. Besides, the results for the growth in the assay on OVCAR-3 ovarian, in the assay on HS 578T breast and in the assay with NCI/ADR-RES ovarian were 123%, 47.8% and 96%, respectively.

For the compound `COC(=O)c1cc2oc(/C=N\NC(=O)c3cc4oc(C)c(C)c4[nH]3)cc2[nH]1`, the growth with SR leukemia is 51.4%; in the assay on RPMI-8226 leukemia, 35.1%; with OVCAR-8 ovarian, 108%; in the assay on OVCAR-5 ovarian it was 111%; in the assay with OVCAR-4 ovarian it was 118%; in the assay on SK-OV-3 ovarian, 100%. The growth with OVCAR-3 ovarian was 128%; with HS 578T breast it was 108%; in the assay with NCI/ADR-RES ovarian, 102%.

In the case of `O=C(COc1cccc(/C=C2\Oc3ccc4ccccc4c3C2=O)c1)c1ccc(Cl)cc1`, the growth is 51.6% in the assay on SR leukemia; 67.9% in the assay with RPMI-8226 leukemia; 80% in the assay on OVCAR-8 ovarian; 108% in the assay with OVCAR-5 ovarian; 85.3% in the assay on OVCAR-4 ovarian; 95.6% in the assay on SK-OV-3 ovarian. The growth is 93.8% with OVCAR-3 ovarian, 92.8% with HS 578T breast and 100% with NCI/ADR-RES ovarian.

Regarding `O=C(N/N=C/c1cccc([N+](=O)[O-])c1)c1ccc(Br)o1`, the growth was 134% in the assay with SR leukemia; 85.9% with RPMI-8226 leukemia; 39.4% with OVCAR-8 ovarian; 107% with OVCAR-5 ovarian; 105% in the assay with OVCAR-4 ovarian; 97.7% in the assay with SK-OV-3 ovarian. Besides, the results for the growth in the assay on OVCAR-3 ovarian, with HS 578T breast and in the assay on NCI/ADR-RES ovarian were 111%, 158% and 101%, respectively.

As to `COc1ccc2nc(NC(=O)CN3CCn4c(nnc4C(F)(F)F)C3)sc2c1`, the growth with SR leukemia was 87.8%; with RPMI-8226 leukemia it was 90%; in the assay on OVCAR-8 ovarian, 96.5%; in the assay with OVCAR-4 ovarian, 104%; in the assay with SK-OV-3 ovarian, 105%; in the assay on IGROV1 ovarian it was 92.8%. Moreover, the growth in the assay with OVCAR-3 ovarian was 93.7%; in the assay on HS 578T breast it was 97%; in the assay on NCI/ADR-RES ovarian, 93.6%.

On to `CN1CCN(CCCOc2ccc3ncnc(Nc4ccc(OCc5cccc(F)c5)c(Cl)c4)c3c2)CC1`, for which the growth in the assay on SR leukemia is -6.49% (active); in the assay with RPMI-8226 leukemia, -24.6% (active); in the assay on OVCAR-5 ovarian, -59.4% (active); in the assay on OVCAR-4 ovarian, -19.9% (active); in the assay on SK-OV-3 ovarian, 12.4%; with IGROV1 ovarian it was -34.9% (active). Moreover, the figures for the growth in the assay on OVCAR-3 ovarian and in the assay with HS 578T breast were -6.29% (active) and -19.3% (active), respectively.

Take `O=C1CSC(c2ccccc2O)N1c1nnc(Cn2ccnc2)o1` (stereo not given): the growth was 43.9% in the assay on SR leukemia; 36.1% with RPMI-8226 leukemia; 58.8% in the assay with OVCAR-8 ovarian; 64.4% in the assay on OVCAR-4 ovarian; 74.2% in the assay on SK-OV-3 ovarian; 67.7% in the assay on IGROV1 ovarian. In addition, the growth was 37.8% in the assay with OVCAR-3 ovarian, 80.6% with HS 578T breast and 26% with NCI/ADR-RES ovarian.

Turning to `O=C(Nc1ccc(Cl)cc1)Nc1ccccc1CNc1nc(Nc2ccc(OCCN3CCCC3)cc2)ncc1Cl`, the growth is 1.33% (active) with SR leukemia; -24.2% (active) with RPMI-8226 leukemia; 105% in the assay on OVCAR-5 ovarian; -47.4% (active) with OVCAR-4 ovarian; 91.6% in the assay on SK-OV-3 ovarian; 15.8% in the assay with IGROV1 ovarian. For the same compound, the growth in the assay on OVCAR-3 ovarian was -77.9% (active); with HS 578T breast, 96.4%; with NCI/ADR-RES ovarian it was -35.9% (active).

`O=c1oc2c(cc1-c1ccc([N+](=O)[O-])cc1)C(O)Oc1ccccc1-2` (stereo not given): the growth was 56.2% with SR leukemia; 50.2% with RPMI-8226 leukemia; 94.7% with OVCAR-8 ovarian; 86.4% with OVCAR-4 ovarian; 99.6% in the assay with SK-OV-3 ovarian; 111% with OVCAR-3 ovarian. Further, the growth in the assay with HS 578T breast was 102%; in the assay on NCI/ADR-RES ovarian, 72.2%.

On to `Cc1nn(-c2ccccc2)c2nc(N)c(C3=NCCO3)nc12`, for which the growth is 104% in the assay on SR leukemia; 87.2% with RPMI-8226 leukemia; 95.9% with OVCAR-8 ovarian; 93.3% in the assay on OVCAR-5 ovarian; 94.2% with SK-OV-3 ovarian; 114% with OVCAR-3 ovarian. In addition, the growth in the assay on HS 578T breast was 82.2%; in the assay on NCI/ADR-RES ovarian, 101%.

For `O=C1/C(=C/c2ccccc2O)C(=S)SN1Cc1ccco1`, the growth is -9.87% (active) with SR leukemia; 66.8% in the assay with RPMI-8226 leukemia; 102% in the assay on OVCAR-5 ovarian; 105% in the assay on OVCAR-4 ovarian; 98.8% in the assay on SK-OV-3 ovarian; 93.4% with IGROV1 ovarian. Besides, the growth in the assay with OVCAR-3 ovarian is 111%; in the assay with HS 578T breast, 104%.

Regarding `O=C(NC1CCS(=O)(=O)C1)c1ccc(C(=O)c2ccccc2)cc1` (stereo not given), the growth in the assay on SR leukemia is 133%; with RPMI-8226 leukemia, 72.8%; in the assay with OVCAR-8 ovarian, 70%; in the assay with OVCAR-4 ovarian it was 98.1%; in the assay with SK-OV-3 ovarian, 113%; in the assay with OVCAR-3 ovarian, 121%. Further, the growth with HS 578T breast was 34.5%; in the assay on NCI/ADR-RES ovarian, 117%.

As for `CSc1nc(Nc2ccc(S(=O)(=O)Nc3ccon3)cc2)c(C#N)c(-c2ccc(Cl)cc2)n1`, the growth in the assay with SR leukemia is -37.8% (active); in the assay with RPMI-8226 leukemia, 71.3%; with OVCAR-8 ovarian it was 95.7%; in the assay with OVCAR-4 ovarian, 113%; with SK-OV-3 ovarian, 108%; with IGROV1 ovarian it was 96.6%. Further, the growth was 122% in the assay with OVCAR-3 ovarian, 106% in the assay on HS 578T breast and 102% in the assay with NCI/ADR-RES ovarian.
